TLR4-MyD88 BLA = inhibitors of human TLR4-MyD88 binding | O00206+Q99836 | HeLa CL3-4 TLR4/MyD88 BLA complementation, FRET ratio | inhibition, % at 8.4 µM | actives 0.18% (n = 200,000) | AID 861; in the data active = inhibition above about 25%;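 note: 0% = vehicle and 100% = reference inhibitor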
NTR1 ag = NTR1 (human) agonism; P30989; NTR1-U2OS beta-arrestin-GFP spot imaging, agonist mode; actives 0.17% (n = 330,000); AID 493036; activation, % at 20 µM;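 active = activation at or above 40% of the spot to cytoplasm intensity ratio, with at least 20 cells analyzed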;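 note: 0% = DMSO without peptide and 100% = 100 nM NTR1 peptide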
NOD2 RIPK2 PPI = blocks binding of human NOD2 to RIPK2; CHO BLA complementation NOD2-RIPK2, CCF4 ratio; inhibition, % at 4.98 µM; O43353; actives 0.38% (n = 360,000); in the data active = inhibition above about 21%;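 note: 0% = vehicle only and 100% = reference blocker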
Beta2AR agonist = agonists of human beta-2 adrenergic receptor inducing internalization. P07550. actives 0.43% (n = 340,000). response, % (concentration not given with the values). AID 504454. Am2.2-beta2AR cells, FAP receptor internalization, flow cytometry;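 active = response above a set limit, near 3 SD of response in nonfluorescent compounds, cut at about 42% in these data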
TLR9-MyD88 block = TLR9-MyD88 interaction inhibition; Q9NR96+Q99836; CHO BLA complementation TLR9-MyD88, CCF4 FRET ratio; inhibition, % at 4.98 µM; actives 0.21% (n = 340,000);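 active = inhibition above the mean over all tested compounds plus 3 SD, cut at about 21% in these data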;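 note: 0% = DMSO only wells and 100% = clavulanate BLA inhibitor control wells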
ABHD5-PLIN5 inh = ABHD5-PLIN5 protein interaction inhibition; Q00G26+Q8WTS1; Split G. princeps luciferase complementation, luminescence, 4 h; inhibition, % at 4 µM; actives 0.78% (n = 360,000); AID 602281;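 active = inhibition above the mean inhibition across every tested compound plus 3 SD, cut at about 22% in these data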;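 note: 0% = DMSO only wells and the 100% control is not disclosed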
Target sequence (Q00G26 whole entry, looked up): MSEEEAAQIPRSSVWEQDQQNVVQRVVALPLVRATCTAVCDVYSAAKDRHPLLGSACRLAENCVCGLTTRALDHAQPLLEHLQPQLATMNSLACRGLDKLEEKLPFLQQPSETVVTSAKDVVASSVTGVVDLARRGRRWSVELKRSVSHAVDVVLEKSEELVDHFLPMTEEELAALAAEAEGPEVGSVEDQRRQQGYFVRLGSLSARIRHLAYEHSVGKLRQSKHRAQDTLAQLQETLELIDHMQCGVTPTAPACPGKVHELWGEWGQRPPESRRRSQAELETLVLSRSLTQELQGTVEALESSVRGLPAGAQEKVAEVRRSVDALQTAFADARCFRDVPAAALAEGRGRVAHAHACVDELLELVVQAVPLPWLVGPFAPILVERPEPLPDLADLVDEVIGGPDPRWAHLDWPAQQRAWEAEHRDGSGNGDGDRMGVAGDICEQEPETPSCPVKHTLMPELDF
Target sequence (Q8WTS1 whole entry, looked up): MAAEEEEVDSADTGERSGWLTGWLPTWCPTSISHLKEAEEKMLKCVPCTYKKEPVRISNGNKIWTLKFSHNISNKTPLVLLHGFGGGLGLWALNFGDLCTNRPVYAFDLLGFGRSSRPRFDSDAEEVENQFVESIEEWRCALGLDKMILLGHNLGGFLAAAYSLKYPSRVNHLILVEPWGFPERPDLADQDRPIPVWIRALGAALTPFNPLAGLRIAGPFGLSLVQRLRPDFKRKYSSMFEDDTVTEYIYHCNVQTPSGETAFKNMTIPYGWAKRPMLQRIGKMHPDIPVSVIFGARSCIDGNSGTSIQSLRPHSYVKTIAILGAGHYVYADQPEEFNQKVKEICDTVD
NOD2-RIPK2 conf = NOD2-RIPK2 interaction inhibition confirmed | inhibition, % at 4.98 µM | CHO cells, NOD2-RIPK2 BLA complementation, CCF4 FRET | shares compounds with NOD2 RIPK2 PPI | actives 70% (n = 1,200);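 active = mean inhibition across replicates above a set limit taken from the earlier primary screen, cut at about 21% in these data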;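 note: 0% = DMSO-only wells and the high end = clavulanate BLA-blocked wells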
BLA counter = hits BLA reporter in NOD2-RIPK2 inhibitor counterscreen | inhibition, % at 4.98 µM | actives 57% (n = 1,200) | shares compounds with NOD2 RIPK2 PPI | CHO BLA reporter, CCF4 FRET ratio;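 active = mean inhibition above the low-control mean inhibition plus three low-control SD, cut at about 11% in these data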;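 note: 0% = DMSO only wells and 100% = clavulanate high control wells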
* = called active by the depositor; . = no result shown. Compounds with a hit are over-represented: about 1.5% of the library has one in this group of screens.

SMILES	TLR4-MyD88 BLA	NTR1 ag	NOD2 RIPK2 PPI	Beta2AR agonist	TLR9-MyD88 block	ABHD5-PLIN5 inh	NOD2-RIPK2 conf	BLA counter
CC(=O)c1ccc(N2CCN(S(=O)(=O)c3ccc4c(c3)NC(=O)CC(=O)N4)CC2)cc1	.	0	-3	-3	5	-2	.	.
O=C(Nc1cccc(-c2nc3cccnc3s2)c1)c1cccnc1Cl	.	3	3	37	0	4	.	.
CCCCCNC(=O)C(c1cccc2ccccc12)n1c(=O)c(-c2cc3ccccc3[nH]2)nc2ccccc21 (centres undefined)	.	.	42*	.	.	-1	36*	64*
N=C1/C(=C/c2cccn2Cc2ccc(F)cc2)C(=O)N=C2SC=CN12	-10	1	3	20	-5	2	.	.
CC(=O)NC(c1cccc(F)c1)c1nc(-c2cccs2)cs1 (centres undefined)	.	.	-5	.	.	-5	.	.
O=C(/C=C/c1ccc[nH]1)c1ccc(F)cc1	-5	2	7	2	5	0	.	.
N#CC1=C(N)Oc2cc(O)c(Cl)cc2C1c1cccnc1 (centres undefined)	.	1	31*	5	9	3	-1	4
COc1ccc(C(C(=O)NCc2ccccc2)n2c(=O)c(-c3cc4ccccc4[nH]3)nc3ccccc32)cc1 (centres undefined)	.	.	44*	.	.	-1	40*	64*
CCOC(=O)c1sc2nc(-c3ccccc3)ccc2c1N	15	2	23*	9	12	2	48*	59*
O=c1c(O)c(-c2ccc(O)c(O)c2)oc2cc(O)ccc12	.	.	25*	8	20	8	29*	28*
CCCCn1c(=N)n(CC(=O)c2ccc([N+](=O)[O-])cc2)c2ccccc21	18	4	.	.	.	.	.	.
COc1ccc(/C=N/NC(=O)c2ccc(NC(C)=O)cc2)cc1COc1ccc(F)cc1F	.	-1	25*	-5	30*	3	6	8
CCN1CCN(Cc2ccc(NC(=O)c3ccc(C)c(NC(=O)c4nccn4C)c3)cc2C(F)(F)F)CC1	.	1	-4	9	-8	4	.	.
COCCN(CCOC)Cc1c(O)ccc2c1O/C(=C\c1ccco1)C2=O	.	-1	23*	-6	12	16	43*	46*
CC(=O)Nc1ccc(NC(=O)c2ccc(NS(=O)(=O)c3cc(C(C)(C)C)ccc3C)cc2)cc1	10	2	39*	-2	5	-6	-34	-8
CN(Cc1ccc(Cl)cc1)C(=O)c1[nH]c(C(F)(F)F)nc1-c1ccccc1	.	.	-12	.	.	0	.	.
COC(=O)[C@@]12C[C@@H](CC(=O)NCCc3ccccc3OC)C(=O)N(Cc3ccccc3)C1=CCC(C)(C)C2	.	.	10	.	.	-4	.	.
Cc1ccc(C(=O)/C=C/c2cn(CN3CCN(C)CC3)c3ccccc23)cc1	23	38	24*	10	10	-2	26*	38*
CN(CC1COCCO1)c1nc2nonc2nc1N1CCSCC1 (centres undefined)	-23	0	34*	-10	-16	1	-2	2
COc1cccc(C(=O)Nc2ccc3c(c2)OC[C@H](C)N(C(=O)C2CCCC2)C[C@@H](C)[C@@H](OC)CN(C)C3=O)c1	.	.	-3	.	.	2	.	.
COc1cc(OC)c(OC)cc1/C=C/C(=O)c1ccc(NS(=O)(=O)c2ccc(C)cc2)cc1	17	4	34*	4	20	13	34*	40*
COc1ccc(C(=O)C=Cc2ccc3c(c2)OCO3)cc1OC	.	.	-2	.	-8	1	.	.
CCCCCCCCCCCCN1[C@@H](CC(=O)O)c2cc(C(F)(F)F)ccc2S1(=O)=O	.	2	-12	4	-5	-4	.	.
COc1ccc(Cl)cc1NC(=O)Cc1c(F)cccc1Cl	-25	6	22*	1	3	-5	3	1

From PubChem
